# SW480 rerep = A quantitative high throughput screen for small molecules that induce DNA re-replication in SW480 colon adenocarcinoma cells; Potency, µM (top dose mostly 46.1 µM), for the others: at the highest dose re-replication activation, usual class: activators; SW480 DNA re-replication, Hoechst DNA content imaging, 48 h; 340,000 compounds, 1.8% hits; note: potency is the fitted concentration of half-maximal effect; % of control where 0% means no effect; nearly all actives have a fitted effect of over 55% in size
#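 First, 250 cells per well were seeded. Next, compound or vehicle (23 nL) was pinned in, plates sat 48 hr at 37 C. Finally Hoechst was added for 40 min before fluorescence scanning.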
# IL-1B inflam inh = qHTS for Inhibitors of Inflammasome Signaling: IL-1-beta AlphaLISA Primary Screen; activity change, % at 57.5 µM; 360,000 compounds, 4.7% hits; THP-1 LPS/ATP IL-1B secretion, AlphaLISA, 16 h; hits give low values; in the data active = activity change below about -50%; inconclusive = mostly about -30% to -49%; note: % is set by controls: 0 for no effect and ±100 for the full control effect
#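 Secreted IL-1B measured by AlphaLISA bead assay after 16 h compound exposure of THP-1 cells; compounds (final up to 57.5 uM) added 1 h before LPS (250 ng/mL) and ATP (1.25 mM) stimulation; lower signal means less secretion.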
# KB-3-1 tox = qHTS assay for MDR1-selective chemotherapeutics: Primary screen using the parental adenocarcinoma cell KB-3-1; AID 1347075, 2019; Potency, µM (highest dose often 46.1 µM), actives largely listed as cytotoxic; KB-3-1 viability, CellTiter-Glo ATP luminescence, 72 h; 400,000 compounds, 1.4% hits; note: potency is the fitted concentration of half-maximal effect; % is set by controls: 0 for no effect and ±100 for the full control effect; nearly all actives have a fitted effect of over 60% in size
#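 Luminescent ATP read-out (CellTiter-Glo) measures survival of drug-naive KB-3-1 cells after 72 h compound exposure at 37 °C. Titration series was screened from lowest to highest concentration, with DMSO vehicle plates as background controls.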
# MCF10A rerep = A quantitative high throughput screen for small molecules that induce DNA re-replication in MCF 10a normal breast cells. AID 624296, 2012. 350,000 compounds, 2.9% hits. MCF 10A DNA re-replication, Hoechst nuclear intensity, 48 h. Potency, µM (highest dose often 46.1 µM), for inactives: top-dose activity, positive = re-replication, most hits filed as activators; note: potency is the fitted concentration of half-maximal effect; % of control where 0% means no effect; nearly all actives have a fitted effect of over 50% in size
# KB-V1 cytotox = qHTS assay for MDR1-selective chemotherapeutics: Primary screen using the drug-selected MDR subline cells KB-V1; KB-V1 MDR cells viability, CellTiter-Glo, 72 h; Potency, µM (doses to about 46.1 µM), hits mostly cytotoxic; 400,000 compounds, 3.4% hits; note: potency is the fitted concentration of half-maximal effect; % is set by controls: 0 for no effect and ±100 for the full control effect; nearly all actives have a fitted effect of over 60% in size
#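 Potencies derive from concentration-effect curves fitted to normalized luminescence (CellTiter-Glo) of KB-V1 cells treated for 72 h at 37 degrees C in phenol-red-free DMEM containing 10% FBS.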
# * hit, by the source's call; i = inactive; ? = inconclusive; . = not tested or not shown; ! = not confirmed by another sample. Hits are enriched below; roughly 9.9% of the tested compounds scored in any of these assays. Unless noted, calls come from the whole dose curve; as a rule, active = well fitted curve in the direction sought with a large enough effect; inconclusive = small, poorly fitted or top-dose-only effect, or another doubt; inactive = no such curve, though single readings can be large; an effect the other way counts as inactive or inconclusive.
SMILES,SW480 rerep,IL-1B inflam inh,KB-3-1 tox,MCF10A rerep,KB-V1 cytotox
N#CC(=Cc1ccnc2ccccc12)c1ccccc1,.,-26,i,.,?
Cc1ccc(-n2c(C)cc(C)c(C#N)c2=O)cc1C,2%,-6,i,-6%,i
COc1ccc(N=C2SCC(=O)N2CCc2ccc(OC)c(OC)c2)cc1,-4%,-11,?,14%,i
Cc1ccc(Cl)cc1NC(=O)NCc1cccnc1,18µM*,36,i,0%,i
CCc1ccccc1Oc1nc(NCCOC)nc2cc(-c3ccccc3)sc12,.,-25,i,.,i
C=CCc1cc(Cl)ccc1OCCCNC(C)C,22%,-59*,?,14%,?
CCN(CC)S(=O)(=O)c1ccc(NC(=O)Nc2cccc(C(F)(F)F)c2)cc1,28%,-89*,9.2µM*,?,13µM*
Cc1ccc(C)c(S(=O)(=O)N2CCCCC2CCNC(=O)C(=O)NCc2ccco2)c1 (centres undefined),?,-8,?,?,9.2µM*
COc1cccc(OCCOCC(O)CN2CCN(Cc3ccc(Cl)cc3)CC2)c1 (centres undefined),-3%,-17,i,?,i
CCCCOc1ccc(C(=O)N/C(=C/C=C/c2ccccc2)C(=O)NCCO)cc1,-2%,-53*,i,?,i
Cc1ccc(OCC(=O)N(c2ccccn2)C2CCCCC2)c(C)c1,-115%,0,i,5%,18µM*
O=C(Nc1ccccc1)c1cc(C2COCCN2C(=O)CCCc2ccccc2)on1 (centres undefined),.,-12,i,.,i
CCn1c(=O)c2cc(C(=O)NCC(OC)OC)sc2c2ccccc21,-3%,-56*,i,10%,i
CCOc1ccc(NC(=O)COc2ccc(S(=O)(=O)NC3CCCCC3)cc2)cc1,.,.,i,.,?
CCS(=O)(=O)c1ncc(Cl)c(C(=O)Nc2ccc(S(=O)(=O)N(C)c3ccccc3)cc2)n1,10µM*,-103*,2.6µM*,?,?
CC(C)(C)OC(=O)N1CCC[C@H]1C(=O)NCc1ccc(Cl)cc1Cl,13%,24,i,0%,?
C[n+]1c(-c2ccccc2)cc2c(=Cc3ccc([N+](=O)[O-])cc3)c3ccccc3n21,29%,-98*,?,9%,?
COc1cc(NC(=O)c2ccc(-c3ccc(F)c(F)c3)c3ccoc23)cc(OC)c1OC,.,-1,i,.,i
Cc1cc(C(=O)N2CCN(c3cccc(Cl)c3)CC2)c2c(C)nn(-c3ccccc3Cl)c2n1,.,.,i,.,i
COc1ccc2oc(=O)c(C(=O)N3CCN(C(=O)c4ccco4)CC3)cc2c1,0%,4,i,-3%,i
Nc1nc2nc(-c3ccc(OCc4ccccc4)cc3)cc(C(F)(F)F)n2n1,?,-7,i,?,i
CC/C(=N\NC(N)=O)c1ccc(OC)c(OC)c1,-16%,30,i,9%,?
C/C=C(/C(=C/C)c1ccc(O)cc1)c1ccc(O)cc1,?,35,i,4.6µM*!,?
CCOc1ccc(NC(=O)c2oc3ccccc3c2NC(=O)c2ccc(OC)cc2OC)cc1,.,.,i,.,?
O=C(Nc1ccc(F)cc1)c1nn(-c2ccccc2)c(=O)cc1Cl,?,-145*,4.6µM*,?,?
COc1cc(/C=C/c2ccc3cccc(OC)c3n2)c(OC(C)=O)c([N+](=O)[O-])c1,?,?,?,6.5µM*,?
Cc1ccc(NC(=O)C2CCCN(S(=O)(=O)c3c(C)nn(C)c3C)C2)c(C)c1 (centres undefined),.,.,i,.,i

# Assay outcomes as filed in PubChem.
